AmpC inh no detg = qHTS Inhibitors of AmpC Beta-Lactamase (assay without detergent); P00811; AmpC nitrocefin hydrolysis, absorbance 480 nm, 0.0001% Triton; Potency, µM (highest dose often 57.1 µM), for inactives: at the highest dose activity change, negative = inhibition, usual class: inhibitors; hit rate 0.52% among 330,000; AID 485341, 2010;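 further: plate controls were no compound for no effect and no enzyme for full effect; nearly all actives have a fitted effect of over 20% in size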
Target sequence (P00811 whole entry, looked up): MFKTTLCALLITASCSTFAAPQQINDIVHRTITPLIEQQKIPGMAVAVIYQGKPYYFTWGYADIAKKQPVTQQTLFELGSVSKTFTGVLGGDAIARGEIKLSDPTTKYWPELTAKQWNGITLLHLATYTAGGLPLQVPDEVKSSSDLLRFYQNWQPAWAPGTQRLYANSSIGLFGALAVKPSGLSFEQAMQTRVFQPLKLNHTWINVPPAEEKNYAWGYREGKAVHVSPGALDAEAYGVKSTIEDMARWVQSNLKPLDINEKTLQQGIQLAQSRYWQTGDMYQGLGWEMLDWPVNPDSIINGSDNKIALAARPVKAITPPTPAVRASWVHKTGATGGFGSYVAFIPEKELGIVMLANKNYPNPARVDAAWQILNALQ
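20 mM phosphate pH 7.0 + 0.01% (detergent screen) or 0.0001% Triton X-100; 5.3 nM AmpC reagent; cpd preinc 15 min RT; nitrocefin (800 uM stock) to start; A480 q20 s × 4 min; Activity was normalised to no-enzyme and no-compound control wells.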
AMA1-RON2 inh = qHTS for Inhibitors of AMA1-RON; Towards Development of Antimalarial Drug Lead: Primary Screen; Potency, µM (top dose mostly 58.2 µM), inactives show at the top dose activity change, negative = inhibition, usual class: inhibitors; AlphaScreen AMA1-biotinylated RON2 peptide binding; Plasmodium falciparum AMA1 (3D7) - RON2 peptide interaction; AID 720542, 2013; hit rate 0.2% among 360,000;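 further: 0% = vehicle wells and -100% = peptide control; nearly all actives have a fitted effect of over 45% in size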
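AMA1 (3D7) with his tag at 25 nM final met compounds first, then biotinylated RON2 peptide at 25 nM; detection used donor plus acceptor beads, 10 µg/mL apiece, read by AlphaScreen after 30 min at room temperature.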
Pf growth 96h = Primary qHTS for delayed death inhibitors of the malarial parasite plastid, 96 hour incubation. AID 504834, 2011. hit rate 6.9% among 320,000. Potency, µM (series often up to 28.7 µM), without a hit: at the highest dose activity change, negative = inhibition, most hits filed as inhibitors. P. falciparum luciferase reporter growth, 96 h
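96 h incubation, 37 C, 5% CO2, of luciferase-reporter P. falciparum-infected RBCs (2% hematocrit, 0.05% parasitemia final) with test compounds; endpoint luminescence.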
Pf growth 48h = Primary qHTS for delayed death inhibitors of the malarial parasite plastid, 48 hour incubation; Potency, µM (titrated, usually from 28.7 µM), for inactives: at the highest dose activity change, negative = inhibition, hits mostly inhibitors; AID 504832, 2011; hit rate 5.9% among 310,000; P. falciparum luciferase growth in erythrocytes, 48 h
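Luciferase-expressing P. falciparum in infected erythrocytes (2% hematocrit, 0.1% parasitemia final) in RPMI 1640/0.5% Albumax were exposed to compound for 48 hours at 37 C, 5% CO2; growth read as luminescence.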
HCV inhibitor = qHTS Assay for Inhibitors of Hepatitis C Virus (HCV); Huh7.5.1 HCVcc-Cre infection, luciferase reporter, 44 h; AID 651820, 2012; hit rate 3.4% among 340,000; Potency, µM (titrated, usually from 41.8 µM), inactives show top-dose activity change, negative = inhibition, usual class: inhibitors
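After 44 h co-culture of compound, cells and HCVcc-Cre (~0.5 moi), substrate is added for 15 min at room temperature and luciferase measured over 15 sec. Cells were seeded at 1,000/well and pre-cultured 4 h.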
AmpC detergent = qHTS Inhibitors of AmpC Beta-Lactamase (assay with detergent) | P00811 | AmpC hydrolysis of nitrocefin, absorbance 480 nm, 0.01% Triton | Potency, µM (highest dose often 114 µM), inactives show top-dose activity change, negative = inhibition, actives largely listed as inhibitors | hit rate 0.041% among 370,000 | AID 485294, 2010;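 further: 0% = no-compound wells and -100% = no-enzyme wells; nearly all actives have a fitted effect of over 25% in size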
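AmpC (5.3 nM in the dispensed reagent) in 20 mM phosphate pH 7.0 with 0.01% (detergent screen) or 0.0001% Triton X-100 was preincubated with compounds for 15 min at room temperature. Nitrocefin was then added from an 800 uM solution, and hydrolysis was followed at 480 nm.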
Starred values were filed as active, the others as inactive; ? = inconclusive; nt = not tested or not shown; [ ] = another dose, or the depositor's remark. Rows were chosen to be rich in hits. Some 11% of all compounds tested hit in one or more screens of this group. The call rests on the fitted dose curve; in most records, active means well fitted curve in the direction sought with a large enough effect; inconclusive means small, poorly fitted or top-dose-only effect, or another doubt; inactive means no such curve, though single readings can be large; an effect the other way counts as inactive or inconclusive. Unless noted, on the % scale 0 is the no-effect control and ±100 the full control effect; potency means the concentration at half of the fitted maximal effect.

SMILES	AmpC inh no detg	AMA1-RON2 inh	Pf growth 96h	Pf growth 48h	HCV inhibitor	AmpC detergent
Cc1c(C(=O)OCCOc2ccccc2)[nH]c2c1C(=O)CC(c1ccccc1Cl)C2 (centres undefined)	nt	nt	nt	nt	nt	18.5%
CCN(CC)P1(=O)OC(c2cc(OC)c(OC)c(OC)c2)=Nc2c1c(C)nn2-c1ccccc1 (centres undefined)	22.8%	-0.2%	nt	10.4µM*	-19.3%	-8.2%
CC(C)N(C(=O)CSc1cn(CC(=O)N2CCCCCC2)c2ccccc12)C(C)C	nt	nt	nt	nt	nt	1.7%
CCC(C)NC(=O)Cn1c(=O)c2cccn2c2ccc(F)cc21 (centres undefined)	nt	nt	nt	nt	nt	19.9%
O=C(/C=C/c1cc[n+](CC(=O)c2ccc3cccc4c3c2CC4)cc1)c1ccc2cccc3c2c1CC3	-15.6%	-7.4%	-1.2%	1.5%	6.31µM*	-0.1%
OC(c1ccccc1)(C1CCCCC1)C(CN1CCOCC1)c1ccccc1 (centres undefined)	167.4%	-7.3%	2.5%	2.94µM*	?	0.3%
CC(=O)OCC(=O)[C@@]1(OC(C)=O)[C@@H](C)C[C@H]2[C@@H]3C[C@H](F)C4=CC(=O)C=C[C@]4(C)[C@@]3(F)[C@@H](O)C[C@@]21C	175.3%	6.7%	?	?	0.2%[8.37 µM]	-1.1%
COc1ccc(C(O)(C2CCCCC2)C(CN2CCOCC2)c2ccccc2)cc1 (centres undefined)	151.0%	-9.1%	-3.2%	?	-20.2%	-4.1%
O=C(Nc1nc2ccccc2[nH]1)c1ccc(F)cc1	-28.6%	-11.5%	1.47µM*	-76.3%	10.0%	?
O=C(NC1=C(Nc2ccc(Cl)cc2)C(=O)c2ccccc2C1=O)c1ccccc1	-28.9%	-4.8%	0.104µM*	0.131µM*	?	1.5%
CCOC(=O)c1ccc(NC(=O)c2nc[nH]c2C(=O)N2CCN(C(=O)OC(C)(C)C)CC2)cc1	4.8%	nt	?	13.1µM*	nt	-6.7%
O=C(CCCN1CCC(n2c(=O)[nH]c3ccccc32)CC1)c1ccc(F)cc1	-13.2%	5.3%	10.4µM*	0.809µM*	?	-18.4%
COc1ccc(CCNC(=O)c2ccc3nc(Cc4ccccc4)oc3c2)cc1OC	nt	nt	nt	nt	nt	15.2%
COc1ccc(Cl)cc1NC(=O)CNCC(c1ccccc1)N(C)C (centres undefined)	43.7%	36.0%	-12.6%	-0.7%	-4.3%	-5.1%
CSCCC(NC(=O)c1ccco1)C(=O)N1CCN(C(c2ccccc2)c2ccccc2)CC1 (centres undefined)	101.6%	-24.9%	2.08µM*	8.28µM*	?	-7.2%
CCCC(=O)NC(c1cccs1)c1cc([N+](=O)[O-])c2cccnc2c1O (centres undefined)	-34.7%	-2.4%	146.8%	?	?	?
Cc1cc(Nc2ccc(Cl)cc2)nc(NCc2ccccc2)n1	-0.7%[2.29 µM]	-6.2%	0.522µM*	0.928µM*	?	-10.9%
Cc1ccc(NC(=O)CNC(c2ccccc2)c2ccccc2)c(F)c1	-14.0%	4.3%	?	-25.3%	7.7%	-5.5%
CC1CCN(C(=O)Cn2nnc(-c3ccc([N+](=O)[O-])cc3)n2)CC1	-11.0%	-1.1%	14.7µM*	46.7%	-5.2%	?
CCOC(=O)c1ccc(NC(=O)c2nc[nH]c2C(=O)N[C@@H](C)C(=O)OC(C)(C)C)cc1	-7.1%	95.2%	?	?	12.9%	8.8%
O=C(Cn1cnc2ccccc2c1=O)c1c[nH]c2ccccc12	-15.1%	2.8%	6.57µM*	62.5%	-2.0%	-2.9%
C/C(=N\NC(=O)c1nn(C)cc1Br)c1ccc(NC(=O)c2ccncc2)cc1	-27.4%	25.6%	4.15µM*	0.8%	?	?
Cc1c(Cl)cccc1NC(=O)N1CCC(CN2CCCC2)CC1	nt	nt	nt	nt	nt	8.8%
O=C(CS(=O)(=O)c1cccc2nsnc12)N1CCN(c2cccc(C(F)(F)F)c2)CC1	nt	nt	nt	nt	nt	-0.2%
CCOc1ccc(CC(=O)NCCc2csc(-c3ccc(C(F)(F)F)cc3)n2)cc1	nt	nt	nt	nt	nt	7.2%
Cc1ccc(NC(=O)CN2C(=O)C3(SCC(=O)N3c3cccc(Cl)c3)c3ccccc32)cc1C (centres undefined)	nt	nt	nt	nt	nt	3.8%
COc1ccc(/C(N)=N/OC(=O)c2c(-c3ccccc3Cl)noc2C)cc1OC	129.0%	-8.2%	-7.4%	?	12.6µM*	2.8%
CCC(=O)N/N=C/c1ccc(-c2ccc([N+](=O)[O-])cc2)o1	-11.1%	10.8%	10.4µM*	-2.0%	-11.6%	-6.5%

Screening results from PubChem BioAssay.
